Measurements reported in the supplement of paper PMC11006884.
The full data set covers some 6,500 targets. This sample favours those with a hit. About 2% of all pairs of compound and target were hits.

What follows are targets tested with COC(=O)C#Cc1ccccc1 [methyl 3-phenylpropiolate] (assay: log2 ratio of iodoacetamide-alkyne labeling of the cysteine site, DMSO over compound (competition); higher = stronger covalent engagement of the cysteine by the compound, active = 1 or more). Settings: 500 µM; treatment time 1 h; system: HEK293T cell lysate.
Outline: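 HEK293T lysate (2 mg/mL) was treated with DMSO or electrophile (500 µM, 1 h, ambient temperature), then iodoacetamide alkyne (1 h), clicked to sCIP-TMT reagents, pooled, trypsin-digested overnight at 37 °C, streptavidin-enriched and acid-eluted. Peptides were run on Orbitrap Eclipse LC-MS/MS with FAIMS and quantified in FragPipe. The log2 competition ratio per cysteine is mean control-channel over mean compound-channel reporter intensity. Duplicate channels and three replicates were used, and cysteines quantified in only one replicate were excluded.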

Sequence of UniProt P30153 (P30153 whole entry, looked up): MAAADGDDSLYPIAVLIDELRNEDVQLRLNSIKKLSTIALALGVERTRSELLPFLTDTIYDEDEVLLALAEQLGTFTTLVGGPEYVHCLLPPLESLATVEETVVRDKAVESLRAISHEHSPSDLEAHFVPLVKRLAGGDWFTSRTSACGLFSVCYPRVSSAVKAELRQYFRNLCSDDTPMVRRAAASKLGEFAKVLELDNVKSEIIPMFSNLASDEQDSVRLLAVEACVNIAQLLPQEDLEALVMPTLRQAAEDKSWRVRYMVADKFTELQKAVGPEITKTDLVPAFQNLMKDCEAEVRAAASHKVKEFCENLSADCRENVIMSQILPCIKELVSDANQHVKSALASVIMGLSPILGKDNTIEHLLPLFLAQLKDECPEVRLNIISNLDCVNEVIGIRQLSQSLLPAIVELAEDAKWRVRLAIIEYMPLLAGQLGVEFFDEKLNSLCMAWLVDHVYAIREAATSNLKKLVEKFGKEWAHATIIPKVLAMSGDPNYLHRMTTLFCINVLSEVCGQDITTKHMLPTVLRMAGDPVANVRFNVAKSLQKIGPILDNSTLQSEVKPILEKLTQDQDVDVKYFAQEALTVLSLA
Sequence of UniProt P13995 (P13995 whole entry, looked up): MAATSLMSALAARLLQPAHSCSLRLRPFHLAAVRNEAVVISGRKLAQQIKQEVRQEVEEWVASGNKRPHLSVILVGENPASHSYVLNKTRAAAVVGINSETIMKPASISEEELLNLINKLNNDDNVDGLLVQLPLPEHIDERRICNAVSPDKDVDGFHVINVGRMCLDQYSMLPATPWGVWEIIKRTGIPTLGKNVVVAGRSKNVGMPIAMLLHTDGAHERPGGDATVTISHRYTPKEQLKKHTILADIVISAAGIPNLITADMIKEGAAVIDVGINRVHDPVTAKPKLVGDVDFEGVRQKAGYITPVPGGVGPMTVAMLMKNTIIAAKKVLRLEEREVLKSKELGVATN
Sequence of UniProt P50395 (P50395 whole entry): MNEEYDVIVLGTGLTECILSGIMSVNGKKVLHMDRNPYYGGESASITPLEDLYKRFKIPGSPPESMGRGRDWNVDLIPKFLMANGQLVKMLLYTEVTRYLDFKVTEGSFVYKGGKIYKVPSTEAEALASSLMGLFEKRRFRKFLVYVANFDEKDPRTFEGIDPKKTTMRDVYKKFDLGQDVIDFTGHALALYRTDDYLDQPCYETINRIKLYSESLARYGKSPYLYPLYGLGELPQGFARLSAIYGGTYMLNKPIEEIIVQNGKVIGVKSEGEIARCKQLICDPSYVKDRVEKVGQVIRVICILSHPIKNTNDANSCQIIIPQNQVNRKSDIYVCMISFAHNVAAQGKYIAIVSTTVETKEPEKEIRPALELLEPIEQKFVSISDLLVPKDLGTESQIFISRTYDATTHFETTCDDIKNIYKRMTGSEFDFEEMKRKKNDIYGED
Sequence of UniProt O95639 (O95639 whole entry, looked up): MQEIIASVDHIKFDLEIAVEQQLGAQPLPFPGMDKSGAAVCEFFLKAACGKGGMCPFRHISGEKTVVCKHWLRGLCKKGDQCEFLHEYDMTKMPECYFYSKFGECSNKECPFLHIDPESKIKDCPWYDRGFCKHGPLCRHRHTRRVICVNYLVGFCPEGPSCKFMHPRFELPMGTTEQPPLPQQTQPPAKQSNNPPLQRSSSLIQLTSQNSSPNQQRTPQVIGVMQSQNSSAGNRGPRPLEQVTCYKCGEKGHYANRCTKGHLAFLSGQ
Sequence of UniProt P11177 (P11177 whole entry): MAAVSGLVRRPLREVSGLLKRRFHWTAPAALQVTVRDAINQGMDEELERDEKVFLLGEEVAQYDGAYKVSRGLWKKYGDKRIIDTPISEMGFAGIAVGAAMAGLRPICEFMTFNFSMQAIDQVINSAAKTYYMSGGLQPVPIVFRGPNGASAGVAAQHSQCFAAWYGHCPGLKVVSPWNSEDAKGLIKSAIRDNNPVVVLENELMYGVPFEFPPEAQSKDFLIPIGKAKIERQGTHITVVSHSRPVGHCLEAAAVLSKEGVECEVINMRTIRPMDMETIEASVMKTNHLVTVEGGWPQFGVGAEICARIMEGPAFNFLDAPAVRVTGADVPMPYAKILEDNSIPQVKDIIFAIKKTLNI
Sequence of UniProt P52306 (P52306 whole entry, looked up): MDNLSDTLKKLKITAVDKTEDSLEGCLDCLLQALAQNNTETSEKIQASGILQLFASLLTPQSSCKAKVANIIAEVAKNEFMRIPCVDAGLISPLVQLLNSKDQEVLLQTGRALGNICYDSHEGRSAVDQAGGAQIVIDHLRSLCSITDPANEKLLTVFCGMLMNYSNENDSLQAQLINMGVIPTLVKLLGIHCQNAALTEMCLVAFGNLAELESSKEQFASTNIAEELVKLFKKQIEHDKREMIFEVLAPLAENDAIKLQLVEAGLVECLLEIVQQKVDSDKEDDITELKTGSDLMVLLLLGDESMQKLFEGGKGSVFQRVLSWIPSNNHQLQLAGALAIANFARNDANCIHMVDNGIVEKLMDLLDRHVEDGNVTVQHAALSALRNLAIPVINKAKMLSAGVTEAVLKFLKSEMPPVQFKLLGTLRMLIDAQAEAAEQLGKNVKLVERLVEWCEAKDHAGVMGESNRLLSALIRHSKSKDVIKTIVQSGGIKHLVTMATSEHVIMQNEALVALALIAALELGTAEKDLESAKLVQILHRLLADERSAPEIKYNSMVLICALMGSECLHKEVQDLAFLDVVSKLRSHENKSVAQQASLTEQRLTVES
Sequence of UniProt P00390 (P00390 whole entry, looked up): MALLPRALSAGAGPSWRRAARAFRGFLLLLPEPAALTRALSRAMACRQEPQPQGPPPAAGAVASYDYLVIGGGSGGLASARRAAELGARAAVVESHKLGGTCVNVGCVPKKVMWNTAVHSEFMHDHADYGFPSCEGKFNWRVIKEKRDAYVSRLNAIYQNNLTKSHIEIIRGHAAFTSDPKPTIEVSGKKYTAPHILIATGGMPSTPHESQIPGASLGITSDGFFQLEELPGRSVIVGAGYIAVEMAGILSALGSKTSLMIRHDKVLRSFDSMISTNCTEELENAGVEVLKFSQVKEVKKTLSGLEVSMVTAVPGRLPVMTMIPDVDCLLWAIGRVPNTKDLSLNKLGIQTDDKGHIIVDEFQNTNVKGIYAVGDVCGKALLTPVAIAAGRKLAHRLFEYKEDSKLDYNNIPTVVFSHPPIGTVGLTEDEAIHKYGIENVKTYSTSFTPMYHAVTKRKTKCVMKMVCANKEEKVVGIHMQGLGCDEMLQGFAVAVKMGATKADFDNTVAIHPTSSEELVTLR
Sequence of UniProt P22830 (P22830 whole entry, looked up): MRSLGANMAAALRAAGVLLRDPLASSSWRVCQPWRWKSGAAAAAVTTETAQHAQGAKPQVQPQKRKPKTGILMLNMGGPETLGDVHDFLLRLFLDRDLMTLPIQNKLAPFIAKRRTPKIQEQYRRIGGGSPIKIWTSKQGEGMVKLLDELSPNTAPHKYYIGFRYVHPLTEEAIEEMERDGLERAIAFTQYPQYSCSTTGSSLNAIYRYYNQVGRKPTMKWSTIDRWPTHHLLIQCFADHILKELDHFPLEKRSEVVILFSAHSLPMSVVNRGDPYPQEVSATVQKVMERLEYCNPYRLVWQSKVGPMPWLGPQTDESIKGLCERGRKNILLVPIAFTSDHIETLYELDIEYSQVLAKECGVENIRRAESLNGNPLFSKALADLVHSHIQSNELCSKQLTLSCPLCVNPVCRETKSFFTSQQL
Sequence of UniProt P42166 (P42166 whole entry, looked up): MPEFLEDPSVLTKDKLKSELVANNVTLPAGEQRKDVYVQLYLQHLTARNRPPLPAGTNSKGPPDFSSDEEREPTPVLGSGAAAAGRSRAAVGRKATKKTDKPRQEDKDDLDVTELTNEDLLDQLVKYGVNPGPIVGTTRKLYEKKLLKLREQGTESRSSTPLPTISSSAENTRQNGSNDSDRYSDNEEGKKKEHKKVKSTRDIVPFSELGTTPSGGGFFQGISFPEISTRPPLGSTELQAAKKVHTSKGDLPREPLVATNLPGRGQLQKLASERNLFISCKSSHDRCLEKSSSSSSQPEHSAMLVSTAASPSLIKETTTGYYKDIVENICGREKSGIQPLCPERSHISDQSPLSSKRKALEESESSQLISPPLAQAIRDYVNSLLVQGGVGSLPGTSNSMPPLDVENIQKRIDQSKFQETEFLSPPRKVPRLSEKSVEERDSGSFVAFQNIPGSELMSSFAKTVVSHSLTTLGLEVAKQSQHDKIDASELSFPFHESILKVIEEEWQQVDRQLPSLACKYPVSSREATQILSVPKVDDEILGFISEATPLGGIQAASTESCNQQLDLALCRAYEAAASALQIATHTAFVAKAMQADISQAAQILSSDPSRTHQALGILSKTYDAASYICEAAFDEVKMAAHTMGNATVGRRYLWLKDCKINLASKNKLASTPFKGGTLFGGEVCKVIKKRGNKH
Sequence of UniProt P50502 (P50502 whole entry, looked up): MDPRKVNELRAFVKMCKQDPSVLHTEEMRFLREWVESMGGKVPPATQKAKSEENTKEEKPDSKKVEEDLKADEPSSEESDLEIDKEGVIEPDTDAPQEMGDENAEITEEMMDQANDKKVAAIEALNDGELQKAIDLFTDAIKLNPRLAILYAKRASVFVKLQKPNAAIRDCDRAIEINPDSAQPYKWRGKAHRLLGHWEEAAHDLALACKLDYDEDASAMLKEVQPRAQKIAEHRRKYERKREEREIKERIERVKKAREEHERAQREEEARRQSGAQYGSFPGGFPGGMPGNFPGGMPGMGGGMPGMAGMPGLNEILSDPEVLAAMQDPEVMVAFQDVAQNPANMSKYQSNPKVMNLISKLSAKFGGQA
Sequence of UniProt P08574 (P08574 whole entry, looked up): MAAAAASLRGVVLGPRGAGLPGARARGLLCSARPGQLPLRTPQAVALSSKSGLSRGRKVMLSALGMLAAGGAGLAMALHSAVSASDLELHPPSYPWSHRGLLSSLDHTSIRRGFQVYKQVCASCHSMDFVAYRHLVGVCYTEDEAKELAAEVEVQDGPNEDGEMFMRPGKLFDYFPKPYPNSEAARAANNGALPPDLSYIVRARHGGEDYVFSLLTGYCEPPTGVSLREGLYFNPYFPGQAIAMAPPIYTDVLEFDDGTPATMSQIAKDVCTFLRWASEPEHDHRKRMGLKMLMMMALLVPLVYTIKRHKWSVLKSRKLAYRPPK

log2 ratio of iodoacetamide-alkyne labeling, inactive:
UniProt P26639_C343 0.143, U2AF1L5 C67 (UniProt P0DN76) 0.366, EEF2 C369 (UniProt P13639) 0.24, ANXA7 C363 (UniProt P20073) 0.0125, PDHB C306 (UniProt P11177) -0.122, PPP2R1A C294 (UniProt P30153) 0.323, VDAC2 C8 (UniProt P45880) 0.376, LMNB1 C198 (UniProt P20700) 0.109, RAP1GDS1 C85 (UniProt P52306) 0.197, UniProt P0CG30_C105 -0.204, UniProt P26639_C107 0.12, FECH C395 (UniProt P22830) 0.372, MTHFD1 C691 (UniProt P11586) 0.242, CPSF4 C110 (UniProt O95639) -0.138, UniProt P00519_C1100 0.9, CYC1 C219 (UniProt P08574) 0.0599, UniProt P14618_C424 -0.246, HNRNPA3 C85 (UniProt P51991) 0.23, MCC C714 (UniProt P23508) 0.565, GSR C102 (UniProt P00390) 0.154, ST13 C209 (UniProt P50502) 0.272, MTHFD2 C145 (UniProt P13995) 0.057, ADD1 C68 (UniProt P35611) 0.368, RANBP2 C1335 (UniProt P49792) 0.226, MAP1B C73 (UniProt P46821) 0.173, GDI2 C202 (UniProt P50395) -0.0158, MTOR C300 (UniProt P42345) 0.376, ENO1 C357 (UniProt P06733) -0.0848, UniProt P49459_C88 0.243, ENO1 C389 (UniProt P06733) 0.125, FLNA C1018 (UniProt P21333) 0.0782, ACSL3 C652 (UniProt O95573) -0.112

log2 ratio of iodoacetamide-alkyne labeling, active:
TMPO C570 (UniProt P42166) 1.16, BCR C395 (UniProt P11274) 1.17, IDH3A C359 (UniProt P50213) 1.05, DSP C3 (UniProt P15924) 1.14, MCM5 C219 (UniProt P33992) 1.34
